# Screens as filed in PubChem BioAssay.
# This is a sample that favours compounds with a hit; in the whole collection about 19% have one here.
# TDP1 cell CPT – growth inhibition of DT40 Tdp1-/-;hTDP1 cells with camptothecin (screen for TDP1 inhibitors) | hit rate 12% among 420,000 | chicken DT40 Tdp1-/-;hTDP1 cells + 20 nM CPT, ATP luminescence, 48 h | AID 686979 | Potency, µM (titrated, usually from 46.2 µM), for inactives: top-dose activity change, negative = growth inhibition, hits mostly inhibitors; also: potency is read from the fitted curve at half-maximal effect; nearly all actives have a fitted effect of over 55% in size
#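 Cell growth measured by CellTiter-Glo luminescence after a minimum 48 h, 37 C compound exposure with 20 nM CPT in Tdp1-knockout DT40 cells stably expressing hTDP1, seeded 400/well; qHTS titration format.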
# DT40 TDP1 no CPT – qHTS for Inhibitors of human tyrosyl-DNA phosphodiesterase 1 (TDP1): qHTS in cells in absence of CPT. hit rate 15% among 420,000. AID 686978, 2013. DT40 Tdp1-/- hTDP1 cells, no CPT, ATP luminescence, 48 h. Potency, µM (top dose mostly 46.2 µM), without a hit: at the top dose activity change, negative = growth inhibition, most hits filed as inhibitors; also: potency is read from the fitted curve at half-maximal effect; nearly all actives have a fitted effect of over 55% in size
#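 Chicken DT40 Tdp1-/- cells complemented with human TDP1, screened without camptothecin (DMSO vehicle only), 400 cells/well. Compounds pin-transferred, cells incubated at 37 °C for at least 48 hr. Growth read as ATP-dependent luminescence (CellTiter-Glo, 30 min at RT).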
# HT1080 IDH1KD tx – toxicity to HT-1080 IDH1 knockdown cells (counter line); HT-1080 IDH1 knockdown viability, ATP luminescence, 48 h; AID 686971; Potency, µM (titrated, usually from 46.1 µM), for the others: top-dose activity, negative = toxicity, most hits filed as cytotoxic; hit rate 2% among 360,000;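 also: potency is read from the fitted curve at half-maximal effect; 0% = DMSO wells and -100% = cell-free medium wells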
#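 Viability of IDH1-knockdown HT-1080 fibrosarcoma cells was assessed by CellTiter-Glo after 48 h at 37 °C with titrated compound; concentration-effect curves were classified by fit quality and response size.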
# HT1080NT lethal – kills 2HG-producing HT-1080-NT fibrosarcoma cells; HT-1080-NT fibrosarcoma viability, CellTiter-Glo ATP luminescence, 48 h; Potency, µM (series often up to 46.1 µM), for inactives: at the top dose activity, negative = less viability, usual class: cytotoxic; hit rate 1.6% among 360,000;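 also: NT is the 2HG producing partner of a matched IDH1 knockdown line; potency is read from the fitted curve at half-maximal effect; 0% = DMSO-treated cells and -100% = media-only wells without cells; nearly all actives have a fitted effect of over 55% in size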
#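 Compounds were tested in concentration-response format on HT-1080-NT cells for 48 hours at 37 degrees C. Cell viability came from CellTiter-Glo luminescence; curves were classified by r2, response magnitude and activity.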
# IL-1B inflam inh – blocks inflammasome-driven IL-1 beta release; THP-1 LPS/ATP IL-1B secretion, AlphaLISA, 16 h; active compounds read low; hit rate 4.7% among 360,000; activity change, % at 57.5 µM; AID 743279; in the data active = activity change below about -50%; inconclusive = mostly about -30% to -49%
#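 THP-1 cells pretreated 1 hr with compounds (up to 57.5 uM final), then stimulated with LPS (250 ng/mL final) plus ATP (1.25 mM final); secreted IL-1B measured by AlphaLISA after 16 hr, decreased signal indicating inhibition.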
# ELG1 DNA repair – blocks ELG1-dependent DNA repair in HEK293T cells | HEK293T ELG1-luciferase reporter, luminescence, 16 h; DNA damage induced by 5-fluorouridine | hit rate 2.3% among 330,000 | Potency, µM (doses to about 46.1 µM), without a hit: at the top dose activity change, negative = inhibition, most hits filed as inhibitors; also: potency is read from the fitted curve at half-maximal effect; nearly all actives have a fitted effect of over 55% in size
#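 Step one: seed 2,000 cells per well. Step two: pin-transfer compound or DMSO alongside 5-fluorouridine. Step three: incubate 16 hr, 37 °C, 5% CO2. Step four: add ONE-Glo, wait 30 min, read luminescence.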
# * hit, by the source's call; ? = inconclusive; · = no result given; ! = repeats disagree. Unless noted, calls follow the shape of the dose curve; as a rule, active = well fitted curve in the direction sought with a large enough effect; inconclusive = small, poorly fitted or top-dose-only effect, or another doubt; inactive = no such curve, though single readings can be large; an effect the other way counts as inactive or inconclusive. Unless noted, % is scaled to controls: 0 for no effect and ±100 for the full control effect.
SMILES,TDP1 cell CPT,DT40 TDP1 no CPT,HT1080 IDH1KD tx,HT1080NT lethal,IL-1B inflam inh,ELG1 DNA repair
O=C(NC(=S)Nc1cccc(NC(=S)NC(=O)c2ccco2)n1)c1ccco1,-18%,5.2µM*,?,?,45,14%
O=C(O)c1ccc(S(=O)(=O)NC2CCCc3ccccc32)cc1 (stereo not drawn),-16%,-8%,13%,10%,5,12%
CCCCCCCCN1C(=O)[C@H](CC(=O)NCCCOCCCC)C[C@@]2(C(=O)OC)CCCCC=C12,13µM*,18µM*,?,?,-78*,·
COc1ccccc1CCNC(=O)Cc1c(C)c2ccc(O)cc2oc1=O,8%,-17%,·,·,·,·
O=C(c1cc(COc2ccc(F)cc2Cl)on1)N1CCN(C2CCCCC2)C(=O)C1,10µM*,7.3µM*,-6%,-11%,-4,18%
COc1ccc2c(CCNC(=O)/C=C/c3ccc(OC)c(OC)c3)c[nH]c2c1,?,18µM*,-25%,-23%,-11,23µM*
Cc1ccc2oc3c(c(=O)c2c1)C(c1cccc(O)c1)N(Cc1ccccc1Cl)C3=O (stereo not drawn),?,18µM*,·,·,·,·
COc1ccc2c(CC(=O)NNC(=O)c3ccc(O)cc3)coc2c1,31%,-14%,-1%,1%,16,6%
O=C(NNC(=O)c1cc2cc3ccccc3nc2s1)c1cccc(C(F)(F)F)c1,-22%,-17%,12%,4%,2,5%
O=C(CSCc1c(Cl)cccc1Cl)N1CCOCC1,-10%,-1%,12%,6%,2,10%
Cc1ccc(S(=O)(=O)NN=Cc2ccccc2Cl)cc1,23µM*,?,10%,2%,7,·
Cc1ccc(S(=O)(=O)N2CCCC2CNC(=O)c2ccc(F)c(F)c2)cc1 (stereo not drawn),?,18µM*,-3%,7%,-6,-5%
COc1ccc2c(c1)OCC(Cc1ccc(OC)c(OC)c1)C2O (stereo not drawn),0%,?,·,·,·,·
Cc1nc2nc(NCc3cccc(Cl)c3)[nH]n2c(=O)c1Cc1ccccc1,-12%,?,·,·,·,·
Cc1ccc(-c2nc3cc(C)c(Br)c(C)n3c2Cc2ccsc2)cc1,5.2µM*,7.3µM*,?,-29%,0,·
O=C(NCCCNC(=O)c1cccs1)c1cccs1,8.2µM*,9.2µM*,3%,5%,15,12%
Cc1cc(CN2CCCC(C(=O)Nc3ccc(-c4nc5ccccc5[nH]4)cc3)C2)n[nH]1 (stereo not drawn),18µM*,?,?,-21%,-16,?
CNc1nc(SC(C)C(=O)Nc2ccc(Cl)c(Cl)c2)nc(N2CCOCC2)n1 (stereo not drawn),?,-33%,5%,10%,23,-19%
CCOC(=O)C(=CNNc1cccc(Cl)c1)C(=O)OCC,12µM*,21µM*,-26%,-22%,-18,0%
O=C(NC(c1ccccc1)c1ccsc1)C1CCN(Cc2ccccc2)CC1 (stereo not drawn),?,?,7%,-5%,49,·
CCOc1ccc(CNC(=O)C2CCN(C(=O)N3CC(C)Oc4ccccc43)CC2)cc1 (stereo not drawn),?,?,0%,16%,-16,-18%
Cc1cccc(C)c1Nc1nc2ccccc2o1,?,?,11%,14%,9,-7%
O=C(N/N=C/c1ccccc1[N+](=O)[O-])c1ccc(COc2ccccc2-c2ccccc2)cc1,12µM*,12µM*,10%,7%,-4,?
CCC(Sc1nc2cc(OC)c(OC)cc2c(=O)n1Cc1ccc(Cl)cc1)C(=O)NCCOC (stereo not drawn),-4%,-7%,·,·,·,·
COc1ccc(-n2c(CN3CCOCC3)nc3ccc([N+](=O)[O-])cc3c2=O)c(OC)c1,-13%,-7%,-5%,0%,43,9%
